# How the values were obtained:
# Experiment in all cases: DAPPL (digital affinity profiling via proximity ligation, sequencing); 10 mM Tris-HCl pH 7.5, 50 mM NaCl, 1 mM DTT, 4% glycerol, room temperature, 30 min; GST-TFs on glutathione beads, 16-mer random dsDNA library, 0.1% formaldehyde crosslink after washing; high values mean tight binding
# [1] = target: T1, FEV (Homo sapiens, UniProt Q99581 1-238); settings: protein: recombinant; tags: N-terminal GST; dsDNA, one strand shown
# T1 sequence: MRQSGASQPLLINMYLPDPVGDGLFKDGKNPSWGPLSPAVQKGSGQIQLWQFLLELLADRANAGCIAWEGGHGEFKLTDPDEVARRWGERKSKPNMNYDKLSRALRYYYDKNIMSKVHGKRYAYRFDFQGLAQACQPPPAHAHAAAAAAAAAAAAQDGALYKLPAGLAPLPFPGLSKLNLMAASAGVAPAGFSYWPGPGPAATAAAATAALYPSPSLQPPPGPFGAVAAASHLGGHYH
# Procedure, shortened: (§1)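 Binding signal is given per hexamer as its read frequency for a factor divided by its frequency in the tag-only sample. GST-fused human transcription factors were expressed in yeast, captured on glutathione beads, barcoded with DNA and pooled with that sample, then incubated with 200 nmole of a 16-mer random double-stranded DNA library in Tris/NaCl/DTT/glycerol buffer for 30 min at room temperature. The pools were then washed, crosslinked, proximity-ligated, amplified by PCR and sequenced on an Illumina NextSeq500.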
# [2] = target: ETV5 (Homo sapiens, UniProt P41161 1-510); settings: protein: recombinant; tags: N-terminal GST; dsDNA, one strand shown
# ETV5, sequence (P41161 whole entry): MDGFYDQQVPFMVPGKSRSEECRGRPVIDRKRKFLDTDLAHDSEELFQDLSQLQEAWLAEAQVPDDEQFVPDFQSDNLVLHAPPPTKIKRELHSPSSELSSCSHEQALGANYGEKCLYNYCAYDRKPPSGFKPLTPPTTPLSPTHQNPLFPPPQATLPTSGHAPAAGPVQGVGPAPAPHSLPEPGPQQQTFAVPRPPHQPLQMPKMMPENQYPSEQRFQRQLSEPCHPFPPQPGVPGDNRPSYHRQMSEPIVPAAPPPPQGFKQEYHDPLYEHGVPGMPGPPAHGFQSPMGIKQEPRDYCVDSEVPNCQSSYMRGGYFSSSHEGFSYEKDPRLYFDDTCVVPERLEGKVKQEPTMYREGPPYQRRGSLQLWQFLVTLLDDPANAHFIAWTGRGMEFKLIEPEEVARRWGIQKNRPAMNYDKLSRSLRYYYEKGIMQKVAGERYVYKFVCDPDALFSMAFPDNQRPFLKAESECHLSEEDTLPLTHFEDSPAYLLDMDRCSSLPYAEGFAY
# Procedure, shortened: as §1
# [3] = target: HSF1 (Homo sapiens, UniProt Q00613 1-529); settings: protein: recombinant; tags: N-terminal GST; chain copies: 3; dsDNA, one strand shown
# HSF1, sequence (Q00613 whole entry): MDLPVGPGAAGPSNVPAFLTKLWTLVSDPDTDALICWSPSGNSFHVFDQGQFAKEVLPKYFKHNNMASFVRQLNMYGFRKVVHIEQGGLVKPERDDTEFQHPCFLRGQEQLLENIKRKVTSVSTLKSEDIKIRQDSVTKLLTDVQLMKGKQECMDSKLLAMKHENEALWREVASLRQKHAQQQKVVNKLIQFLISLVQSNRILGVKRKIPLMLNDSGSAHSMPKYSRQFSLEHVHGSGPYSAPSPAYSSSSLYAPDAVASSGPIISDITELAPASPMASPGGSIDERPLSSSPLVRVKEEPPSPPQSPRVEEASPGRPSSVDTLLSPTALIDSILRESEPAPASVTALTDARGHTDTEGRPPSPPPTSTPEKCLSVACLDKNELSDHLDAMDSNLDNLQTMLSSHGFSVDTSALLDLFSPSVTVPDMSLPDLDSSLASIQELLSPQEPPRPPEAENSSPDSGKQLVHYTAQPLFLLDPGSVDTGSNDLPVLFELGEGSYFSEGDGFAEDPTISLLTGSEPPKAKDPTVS
# Procedure, shortened: as §1
# [4] = target: T2, SPIC (Homo sapiens, UniProt Q8N5J4 1-248); settings: protein: recombinant; tags: N-terminal GST; dsDNA, one strand shown
# T2 sequence: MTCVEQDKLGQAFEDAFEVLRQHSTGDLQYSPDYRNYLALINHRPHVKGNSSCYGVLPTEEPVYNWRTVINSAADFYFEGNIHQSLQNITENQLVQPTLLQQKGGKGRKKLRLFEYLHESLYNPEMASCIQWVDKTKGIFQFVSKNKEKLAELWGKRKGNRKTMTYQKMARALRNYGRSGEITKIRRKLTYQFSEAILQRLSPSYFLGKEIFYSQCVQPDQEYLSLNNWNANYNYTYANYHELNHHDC
# Procedure, shortened: as §1
# [5] = target: ELF4 (Homo sapiens, UniProt Q99607 1-663); settings: protein: recombinant; tags: N-terminal GST; dsDNA, one strand shown
# ELF4, sequence (Q99607 whole entry): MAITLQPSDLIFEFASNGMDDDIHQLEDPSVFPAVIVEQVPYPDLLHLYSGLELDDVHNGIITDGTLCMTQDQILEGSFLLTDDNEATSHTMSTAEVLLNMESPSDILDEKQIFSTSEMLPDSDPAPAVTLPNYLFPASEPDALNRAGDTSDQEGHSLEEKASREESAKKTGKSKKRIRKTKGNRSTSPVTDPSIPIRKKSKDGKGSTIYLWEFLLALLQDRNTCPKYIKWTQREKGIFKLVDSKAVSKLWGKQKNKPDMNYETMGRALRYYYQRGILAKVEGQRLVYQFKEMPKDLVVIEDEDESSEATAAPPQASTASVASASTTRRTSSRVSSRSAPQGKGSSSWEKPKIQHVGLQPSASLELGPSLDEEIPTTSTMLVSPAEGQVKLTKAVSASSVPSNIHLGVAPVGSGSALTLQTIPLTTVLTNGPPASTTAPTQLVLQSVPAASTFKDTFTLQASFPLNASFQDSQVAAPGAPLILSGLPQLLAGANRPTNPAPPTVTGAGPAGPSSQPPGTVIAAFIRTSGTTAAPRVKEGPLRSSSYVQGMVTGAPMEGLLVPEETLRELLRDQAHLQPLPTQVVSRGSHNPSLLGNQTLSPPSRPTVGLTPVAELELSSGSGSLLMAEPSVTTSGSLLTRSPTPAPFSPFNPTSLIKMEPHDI
# Procedure, shortened: as §1
# [6] = target: T3, ELK4 (Homo sapiens, UniProt P28324-2 1-405); settings: protein: recombinant; tags: N-terminal GST; dsDNA, one strand shown
# T3 sequence: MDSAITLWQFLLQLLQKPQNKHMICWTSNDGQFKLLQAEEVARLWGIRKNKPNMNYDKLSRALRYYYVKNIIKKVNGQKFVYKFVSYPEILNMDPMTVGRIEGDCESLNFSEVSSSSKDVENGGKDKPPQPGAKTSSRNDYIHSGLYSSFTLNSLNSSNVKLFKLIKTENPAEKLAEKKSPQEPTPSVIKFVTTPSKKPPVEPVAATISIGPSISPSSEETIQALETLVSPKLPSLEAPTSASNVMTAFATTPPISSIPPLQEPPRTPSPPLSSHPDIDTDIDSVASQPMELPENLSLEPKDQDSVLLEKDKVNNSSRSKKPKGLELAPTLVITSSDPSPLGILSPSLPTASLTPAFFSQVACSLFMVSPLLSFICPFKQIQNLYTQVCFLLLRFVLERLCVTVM
# Procedure, shortened: as §1
# [7] = target: T4, ETV2 (Homo sapiens, UniProt O00321 1-342); settings: protein: recombinant; tags: N-terminal GST; dsDNA, one strand shown
# T4 sequence: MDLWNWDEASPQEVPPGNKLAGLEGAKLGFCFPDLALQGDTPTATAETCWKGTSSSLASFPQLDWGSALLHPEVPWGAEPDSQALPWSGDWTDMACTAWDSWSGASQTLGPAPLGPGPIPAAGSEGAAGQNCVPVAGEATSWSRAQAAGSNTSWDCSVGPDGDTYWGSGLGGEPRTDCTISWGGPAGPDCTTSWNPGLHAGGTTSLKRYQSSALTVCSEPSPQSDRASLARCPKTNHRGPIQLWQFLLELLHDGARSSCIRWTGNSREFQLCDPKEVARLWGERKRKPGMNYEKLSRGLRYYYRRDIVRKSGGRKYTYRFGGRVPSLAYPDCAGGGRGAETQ
# Procedure, shortened: as §1
# [8] = target: T5, ELF3 (Homo sapiens, UniProt P78545 1-371); settings: protein: recombinant; tags: N-terminal GST; dsDNA, one strand shown
# T5 sequence: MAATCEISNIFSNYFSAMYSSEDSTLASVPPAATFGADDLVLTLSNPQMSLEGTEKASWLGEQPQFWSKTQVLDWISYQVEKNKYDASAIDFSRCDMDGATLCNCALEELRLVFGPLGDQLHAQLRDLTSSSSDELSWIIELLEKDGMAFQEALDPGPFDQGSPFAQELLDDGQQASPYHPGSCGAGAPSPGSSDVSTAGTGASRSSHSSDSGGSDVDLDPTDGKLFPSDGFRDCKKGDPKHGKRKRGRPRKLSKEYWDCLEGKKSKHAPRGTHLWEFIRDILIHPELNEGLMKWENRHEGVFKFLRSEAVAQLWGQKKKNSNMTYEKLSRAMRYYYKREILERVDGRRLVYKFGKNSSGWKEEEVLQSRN
# Procedure, shortened: as §1
# [9] = target: CRX (Homo sapiens, UniProt O43186 1-299); settings: protein: recombinant; tags: N-terminal GST; dsDNA, one strand shown
# CRX, sequence (O43186 whole entry): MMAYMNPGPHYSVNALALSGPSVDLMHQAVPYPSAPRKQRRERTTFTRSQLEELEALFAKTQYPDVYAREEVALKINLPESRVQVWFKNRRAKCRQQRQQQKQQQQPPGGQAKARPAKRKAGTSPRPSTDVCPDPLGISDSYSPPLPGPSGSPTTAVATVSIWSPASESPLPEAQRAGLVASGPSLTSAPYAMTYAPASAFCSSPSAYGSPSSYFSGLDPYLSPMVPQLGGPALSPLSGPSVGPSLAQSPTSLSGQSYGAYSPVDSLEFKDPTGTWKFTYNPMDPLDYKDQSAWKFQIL
# Procedure, shortened: as §1
# [10] = target: ETV1 (Homo sapiens, UniProt P50549 1-477); settings: protein: recombinant; tags: N-terminal GST; dsDNA, one strand shown
# ETV1, sequence (P50549 whole entry): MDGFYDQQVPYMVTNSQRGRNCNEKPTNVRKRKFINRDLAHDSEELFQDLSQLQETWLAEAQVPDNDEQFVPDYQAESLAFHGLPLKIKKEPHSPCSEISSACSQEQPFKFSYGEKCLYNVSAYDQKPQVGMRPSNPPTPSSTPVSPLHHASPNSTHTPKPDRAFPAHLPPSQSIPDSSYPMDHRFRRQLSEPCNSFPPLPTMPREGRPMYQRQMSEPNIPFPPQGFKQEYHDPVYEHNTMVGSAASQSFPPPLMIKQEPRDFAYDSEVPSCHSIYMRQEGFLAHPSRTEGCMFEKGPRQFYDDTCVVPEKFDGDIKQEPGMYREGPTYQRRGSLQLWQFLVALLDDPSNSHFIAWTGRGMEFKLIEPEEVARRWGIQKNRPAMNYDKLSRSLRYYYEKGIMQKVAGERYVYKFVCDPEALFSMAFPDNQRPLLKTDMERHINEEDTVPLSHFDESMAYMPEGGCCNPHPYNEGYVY
# Procedure, shortened: as §1
# [11] = target: T6, ERF (Homo sapiens, UniProt P50548 1-548); settings: protein: recombinant; tags: N-terminal GST; dsDNA, one strand shown
# T6 sequence: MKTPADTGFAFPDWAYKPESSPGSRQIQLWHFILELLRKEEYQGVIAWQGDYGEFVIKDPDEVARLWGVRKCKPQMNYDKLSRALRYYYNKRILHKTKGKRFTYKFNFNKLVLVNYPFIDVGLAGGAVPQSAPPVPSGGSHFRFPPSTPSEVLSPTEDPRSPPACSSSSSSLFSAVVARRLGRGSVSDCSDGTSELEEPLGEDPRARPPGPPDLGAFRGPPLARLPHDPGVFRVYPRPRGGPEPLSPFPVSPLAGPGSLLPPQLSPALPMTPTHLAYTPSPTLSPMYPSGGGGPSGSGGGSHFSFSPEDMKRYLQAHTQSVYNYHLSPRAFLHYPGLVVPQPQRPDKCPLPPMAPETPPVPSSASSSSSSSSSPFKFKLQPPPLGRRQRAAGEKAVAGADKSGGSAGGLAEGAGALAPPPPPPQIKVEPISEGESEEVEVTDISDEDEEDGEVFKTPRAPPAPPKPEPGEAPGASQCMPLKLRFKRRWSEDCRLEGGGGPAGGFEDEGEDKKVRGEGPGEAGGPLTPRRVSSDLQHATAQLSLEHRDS
# Procedure, shortened: as §1
# [12] = target: T7, ETV3L (Homo sapiens, UniProt Q6ZN32 1-361); settings: protein: recombinant; tags: N-terminal GST; dsDNA, one strand shown
# T7 sequence: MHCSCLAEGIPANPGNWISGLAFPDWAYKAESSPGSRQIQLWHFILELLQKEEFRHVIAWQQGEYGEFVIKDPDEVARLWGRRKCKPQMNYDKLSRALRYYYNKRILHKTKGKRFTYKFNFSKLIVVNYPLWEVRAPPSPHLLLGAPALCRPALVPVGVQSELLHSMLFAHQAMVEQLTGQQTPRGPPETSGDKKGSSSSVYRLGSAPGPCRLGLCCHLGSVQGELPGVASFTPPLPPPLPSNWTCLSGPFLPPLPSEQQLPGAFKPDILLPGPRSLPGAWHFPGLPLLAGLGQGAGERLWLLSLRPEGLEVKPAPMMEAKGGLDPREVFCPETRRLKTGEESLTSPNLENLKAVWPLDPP
# Procedure, shortened: as §1
# [13] = target: T8, ETS2 (Homo sapiens, UniProt P15036 1-469); settings: protein: recombinant; tags: N-terminal GST; dsDNA, one strand shown
# T8 sequence: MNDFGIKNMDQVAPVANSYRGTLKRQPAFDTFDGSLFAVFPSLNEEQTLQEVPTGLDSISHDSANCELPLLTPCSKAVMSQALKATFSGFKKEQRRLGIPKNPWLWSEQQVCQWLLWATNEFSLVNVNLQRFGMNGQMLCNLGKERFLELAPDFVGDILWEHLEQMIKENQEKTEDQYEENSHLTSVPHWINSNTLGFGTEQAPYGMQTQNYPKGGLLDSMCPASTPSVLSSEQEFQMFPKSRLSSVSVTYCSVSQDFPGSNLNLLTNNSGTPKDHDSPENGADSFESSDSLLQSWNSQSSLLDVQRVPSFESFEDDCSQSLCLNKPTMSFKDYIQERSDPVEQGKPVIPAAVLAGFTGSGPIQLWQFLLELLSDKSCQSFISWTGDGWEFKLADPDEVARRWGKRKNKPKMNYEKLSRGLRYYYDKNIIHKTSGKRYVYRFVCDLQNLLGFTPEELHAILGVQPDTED
# Procedure, shortened: as §1
# [14] = target: T9, SPDEF (Homo sapiens, UniProt O95238 1-335); settings: protein: recombinant; tags: N-terminal GST; dsDNA, one strand shown
# T9 sequence: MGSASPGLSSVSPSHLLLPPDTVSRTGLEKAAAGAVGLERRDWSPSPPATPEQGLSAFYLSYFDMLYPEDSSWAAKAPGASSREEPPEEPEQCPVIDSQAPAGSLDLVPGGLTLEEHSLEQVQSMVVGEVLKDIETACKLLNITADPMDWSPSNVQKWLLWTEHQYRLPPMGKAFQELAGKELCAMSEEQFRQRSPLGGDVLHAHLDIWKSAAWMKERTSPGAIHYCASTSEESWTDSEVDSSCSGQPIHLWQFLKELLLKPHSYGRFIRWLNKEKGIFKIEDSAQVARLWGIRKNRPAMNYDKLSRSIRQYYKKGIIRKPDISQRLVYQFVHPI
# Procedure, shortened: as §1
# [15] = target: T10, ETV7 (Homo sapiens, UniProt Q9Y603 1-341); settings: protein: recombinant; tags: N-terminal GST; dsDNA, one strand shown
# T10 sequence: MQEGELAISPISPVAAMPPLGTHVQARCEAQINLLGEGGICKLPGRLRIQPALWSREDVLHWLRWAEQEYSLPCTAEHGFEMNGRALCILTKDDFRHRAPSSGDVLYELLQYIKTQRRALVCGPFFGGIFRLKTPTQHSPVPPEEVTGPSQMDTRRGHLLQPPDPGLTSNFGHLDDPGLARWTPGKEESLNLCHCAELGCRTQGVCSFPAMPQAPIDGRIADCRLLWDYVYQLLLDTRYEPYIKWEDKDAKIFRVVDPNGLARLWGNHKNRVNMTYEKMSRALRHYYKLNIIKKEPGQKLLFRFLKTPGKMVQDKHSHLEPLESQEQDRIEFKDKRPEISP
# Procedure, shortened: as §1
# [16] = target: T11, ELF5 (Homo sapiens, UniProt Q9UKW6-2 1-255); settings: protein: recombinant; tags: N-terminal GST; dsDNA, one strand shown
# T11 sequence: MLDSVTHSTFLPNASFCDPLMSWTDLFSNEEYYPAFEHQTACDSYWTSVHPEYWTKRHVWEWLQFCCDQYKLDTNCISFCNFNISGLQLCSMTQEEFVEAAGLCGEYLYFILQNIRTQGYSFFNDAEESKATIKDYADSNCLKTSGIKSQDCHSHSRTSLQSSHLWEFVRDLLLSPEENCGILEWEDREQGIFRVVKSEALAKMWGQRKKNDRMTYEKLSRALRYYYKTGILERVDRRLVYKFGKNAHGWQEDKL
# Procedure, shortened: as §1
# [17] = target: T12, ETV3 (Homo sapiens, UniProt P41162-2 1-143); settings: protein: recombinant; tags: N-terminal GST; dsDNA, one strand shown
# T12 sequence: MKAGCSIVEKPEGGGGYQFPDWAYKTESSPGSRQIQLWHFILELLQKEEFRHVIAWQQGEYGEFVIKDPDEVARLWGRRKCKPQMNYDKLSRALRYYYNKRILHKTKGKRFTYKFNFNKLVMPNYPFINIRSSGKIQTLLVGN
# Procedure, shortened: as §1
# [18] = target: ETV6 (Homo sapiens, UniProt P41212 1-452); settings: protein: recombinant; tags: N-terminal GST; dsDNA, one strand shown
# ETV6, sequence (P41212 whole entry): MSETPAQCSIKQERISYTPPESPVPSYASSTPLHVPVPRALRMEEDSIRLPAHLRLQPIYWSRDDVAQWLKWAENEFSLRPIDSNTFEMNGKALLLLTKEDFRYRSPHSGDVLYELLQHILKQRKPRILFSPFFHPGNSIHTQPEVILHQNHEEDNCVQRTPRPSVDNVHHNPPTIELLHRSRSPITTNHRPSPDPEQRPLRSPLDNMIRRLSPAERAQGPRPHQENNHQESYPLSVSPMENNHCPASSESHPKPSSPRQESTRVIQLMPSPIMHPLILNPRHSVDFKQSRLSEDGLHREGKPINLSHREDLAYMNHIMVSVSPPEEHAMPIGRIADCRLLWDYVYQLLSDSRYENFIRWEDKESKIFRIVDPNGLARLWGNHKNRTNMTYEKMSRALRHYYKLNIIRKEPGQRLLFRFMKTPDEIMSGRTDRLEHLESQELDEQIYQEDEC
# Procedure, shortened: as §1
sequence,measurement,setting,value
TAAACT,binding signal,[1],"1.11 fold enrichment (6-mer frequency, TF over GST control)"
same,binding signal,[2],"1.23 fold enrichment (6-mer frequency, TF over GST control)"
same,binding signal,[3],"1.3 fold enrichment (6-mer frequency, TF over GST control)"
same,binding signal,[4],"1.12 fold enrichment (6-mer frequency, TF over GST control)"
same,binding signal,[5],"1.23 fold enrichment (6-mer frequency, TF over GST control)"
same,binding signal,[6],"1.11 fold enrichment (6-mer frequency, TF over GST control)"
same,binding signal,[7],"1.27 fold enrichment (6-mer frequency, TF over GST control)"
same,binding signal,[8],"1.04 fold enrichment (6-mer frequency, TF over GST control)"
same,binding signal,[9],"1.72 fold enrichment (6-mer frequency, TF over GST control)"
same,binding signal,[10],"1.2 fold enrichment (6-mer frequency, TF over GST control)"
same,binding signal,[11],"1.35 fold enrichment (6-mer frequency, TF over GST control)"
same,binding signal,[12],"1.17 fold enrichment (6-mer frequency, TF over GST control)"
same,binding signal,[13],"1.18 fold enrichment (6-mer frequency, TF over GST control)"
same,binding signal,[14],"1.01 fold enrichment (6-mer frequency, TF over GST control)"
same,binding signal,[15],"1.04 fold enrichment (6-mer frequency, TF over GST control)"
same,binding signal,[16],"1.16 fold enrichment (6-mer frequency, TF over GST control)"
same,binding signal,[17],"1.15 fold enrichment (6-mer frequency, TF over GST control)"
same,binding signal,[18],"1.13 fold enrichment (6-mer frequency, TF over GST control)"

# Source: PMC7862700, “An all-to-all approach to the identification of sequence-specific readers for epigenetic DNA modifications on cytosine”
